Assay results published in the supplement of paper PMC10849652.
About 8,800 targets were measured; listed, in parts, are those with a hit and a random draw of the rest. About 0.5% of all pairs of compound and target were hits.

Experiments:
Assay in all cases: log2 fold change, soluble protein after heating vs DMSO (PISA); higher = thermal stabilisation; K562 lysate, 10 uM; active = over 0.2 and 3.5 SD of the protein, either way, in both replicates (recomputed)
lapatinib = compound: CS(=O)(=O)CCNCc1ccc(-c2ccc3ncnc(Nc4ccc(OCc5cccc(F)c5)c(Cl)c4)c3c2)o1 [lapatinib]
How it was run: (§1)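 Thermal stability, expressed as log-two fold change relative to solvent controls, is given from duplicates. Crude K562 extract in PBS pH 7.4 with 1 mM MgCl2, at 1 mg/mL protein, was treated with 10 μM compound for 30 min and heated in aliquots for 3 min across 48°C-58°C. After pooling, adjustment to 0.5% NP-40 at 4°C and centrifugation at 21,000xg for 90 min, supernatant protein was measured by TMTpro 16plex LC-MS/MS with channel sums equalised.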

pictilisib = compound: CS(=O)(=O)N1CCN(Cc2cc3nc(-c4cccc5[nH]ncc45)nc(N4CCOCC4)c3s2)CC1 [pictilisib]
How it was run: as §1

crizotinib = compound: C[C@@H](Oc1cc(-c2cnn(C3CCNCC3)c2)cnc1N)c1c(Cl)ccc(F)c1Cl [crizotinib]
How it was run: as §1

[1] = compound: C[C@H](C1=CC=C(C=C1)C(=O)NC2=C3C=CNC3=NC=C2)N
How it was run: as §1

duvelisib = compound: C[C@H](Nc1ncnc2nc[nH]c12)c1cc2cccc(Cl)c2c(=O)n1-c1ccccc1 [duvelisib]
How it was run: as §1

gandotinib = compound: Cc1cc(Nc2cc(CN3CCOCC3)c3nc(C)c(Cc4ccc(Cl)cc4F)n3n2)n[nH]1 [gandotinib]
How it was run: as §1

tozasertib = compound: Cc1cc(Nc2cc(N3CCN(C)CC3)nc(Sc3ccc(NC(=O)C4CC4)cc3)n2)n[nH]1 [tozasertib]
How it was run: as §1

doramapimod = compound: Cc1ccc(-n2nc(C(C)(C)C)cc2NC(=O)Nc2ccc(OCCN3CCOCC3)c3ccccc23)cc1 [doramapimod]
How it was run: as §1

bafetinib = compound: Cc1ccc(NC(=O)c2ccc(CN3CC[C@H](N(C)C)C3)c(C(F)(F)F)c2)cc1Nc1nccc(-c2cncnc2)n1 [bafetinib]
How it was run: as §1

[2] = compound: Cc1cccc(CC(=O)N2CCc3c2ccc(-c2cn(C)c4ncnc(N)c24)c3F)n1
How it was run: as §1

nilotinib = compound: Cc1cn(-c2cc(NC(=O)c3ccc(C)c(Nc4nccc(-c5cccnc5)n4)c3)cc(C(F)(F)F)c2)cn1 [nilotinib]
How it was run: as §1

[3] = compound: Cc1nc(Nc2n[nH]c3c2CN(C(=O)N[C@H](CN(C)C)c2ccccc2)C3(C)C)c2sccc2n1
How it was run: as §1

dasatinib = compound: Cc1nc(Nc2ncc(C(=O)Nc3c(C)cccc3Cl)s2)cc(N2CCN(CCO)CC2)n1 [dasatinib]
How it was run: as §1

[4] = compound: Cc1ncc(-c2ccnc(Nc3ccc(S(C)(=O)=O)cc3)n2)n1C(C)C
How it was run: as §1

[5] = compound: Cn1cc(-c2ccc3c(c2)CCN3C(=O)Cc2cccc(C(F)(F)F)c2)c2c(N)ncnc21
How it was run: as §1

quisinostat = compound: Cn1cc(CNCC2CCN(c3ncc(C(=O)NO)cn3)CC2)c2ccccc21 [quisinostat]
How it was run: as §1

tipifarnib = compound: Cn1cncc1[C@@](N)(c1ccc(Cl)cc1)c1ccc2c(c1)c(-c1cccc(Cl)c1)cc(=O)n2C [tipifarnib]
How it was run: as §1

[6] = compound: NC(=O)Nc1cc(-c2cccc(F)c2)sc1C(=O)N[C@H]1CCCNC1
How it was run: as §1

[7] = compound: NC(=O)c1cnc(N[C@@H]2CCCC[C@@H]2N)nc1Nc1cccc(-n2nccn2)c1
How it was run: as §1

[8] = compound: NC1(c2ccc(-c3nc4ccn5c(=O)[nH]nc5c4cc3-c3ccccc3)cc2)CCC1
How it was run: as §1

Measured: log2 fold change

ARHGAP6 (UniProt O43182)
UniProt O43182, sequence (O43182 whole entry, looked up): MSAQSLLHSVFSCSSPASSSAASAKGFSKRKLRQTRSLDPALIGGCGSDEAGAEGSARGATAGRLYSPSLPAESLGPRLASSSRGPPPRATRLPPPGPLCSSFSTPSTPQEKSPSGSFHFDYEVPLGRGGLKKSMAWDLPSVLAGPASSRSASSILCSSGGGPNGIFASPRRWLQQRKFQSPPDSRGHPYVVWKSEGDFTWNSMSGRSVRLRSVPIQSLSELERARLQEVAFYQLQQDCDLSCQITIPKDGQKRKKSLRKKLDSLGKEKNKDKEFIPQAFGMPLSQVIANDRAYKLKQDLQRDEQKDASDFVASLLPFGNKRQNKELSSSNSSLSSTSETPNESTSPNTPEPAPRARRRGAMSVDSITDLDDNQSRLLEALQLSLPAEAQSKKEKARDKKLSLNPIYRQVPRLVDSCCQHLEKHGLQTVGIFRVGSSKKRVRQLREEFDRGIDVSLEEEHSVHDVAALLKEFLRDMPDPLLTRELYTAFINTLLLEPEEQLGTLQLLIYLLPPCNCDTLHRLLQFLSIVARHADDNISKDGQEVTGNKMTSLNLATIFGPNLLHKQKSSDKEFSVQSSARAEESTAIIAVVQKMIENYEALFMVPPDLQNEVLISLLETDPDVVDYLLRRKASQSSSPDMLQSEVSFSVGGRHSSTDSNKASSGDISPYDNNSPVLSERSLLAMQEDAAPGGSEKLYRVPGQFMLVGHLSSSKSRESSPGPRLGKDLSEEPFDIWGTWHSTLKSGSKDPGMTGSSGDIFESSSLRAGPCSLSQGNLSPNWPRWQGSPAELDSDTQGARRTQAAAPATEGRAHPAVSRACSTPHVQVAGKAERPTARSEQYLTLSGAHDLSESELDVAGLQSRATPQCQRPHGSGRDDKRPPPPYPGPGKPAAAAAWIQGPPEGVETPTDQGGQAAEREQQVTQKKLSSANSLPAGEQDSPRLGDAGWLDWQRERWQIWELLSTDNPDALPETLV
inactive: lapatinib 0.006 | pictilisib 0.012 | crizotinib -0.038 | [1] 0.106 | duvelisib 0.001 | gandotinib -0.097 | tozasertib 0.004 | doramapimod -0.003 | bafetinib -0.055 | [2] -0.022 | nilotinib -0.003 | [3] -0.014 | dasatinib -0.102 | [4] 0 | [5] 0.052 | quisinostat -0.019 | tipifarnib 0.02 | [6] 0.034 | [7] -0.025 | [8] -0.039

ABHD12 isoform 2 (UniProt Q8N2K0)
UniProt Q8N2K0, sequence (Q8N2K0 whole entry, looked up): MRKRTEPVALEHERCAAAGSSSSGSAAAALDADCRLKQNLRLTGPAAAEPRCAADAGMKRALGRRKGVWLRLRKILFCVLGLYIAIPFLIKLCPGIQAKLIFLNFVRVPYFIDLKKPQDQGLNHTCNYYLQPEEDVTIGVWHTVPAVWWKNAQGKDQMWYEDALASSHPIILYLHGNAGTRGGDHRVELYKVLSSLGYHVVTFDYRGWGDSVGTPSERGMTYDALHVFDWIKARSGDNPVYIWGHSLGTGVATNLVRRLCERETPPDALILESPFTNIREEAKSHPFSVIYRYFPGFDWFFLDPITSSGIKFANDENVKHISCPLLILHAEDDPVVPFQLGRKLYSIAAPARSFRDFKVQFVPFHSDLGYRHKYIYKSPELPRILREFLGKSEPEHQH
inactive: lapatinib -0.006 | pictilisib -0.069 | crizotinib -0.04 | [1] 0.078 | duvelisib -0.057 | gandotinib -0.095 | tozasertib 0.06 | doramapimod 0.04 | bafetinib 0.062 | [2] -0.063 | nilotinib 0.005 | [3] -0.004 | dasatinib 0.028 | [4] 0.058 | [5] -0.068 | quisinostat 0.044 | tipifarnib -0.077 | [6] -0.025 | [7] -0.02 | [8] 0.019

AGTPBP1 (UniProt Q9UPW5)
UniProt Q9UPW5, sequence (Q9UPW5 whole entry, looked up): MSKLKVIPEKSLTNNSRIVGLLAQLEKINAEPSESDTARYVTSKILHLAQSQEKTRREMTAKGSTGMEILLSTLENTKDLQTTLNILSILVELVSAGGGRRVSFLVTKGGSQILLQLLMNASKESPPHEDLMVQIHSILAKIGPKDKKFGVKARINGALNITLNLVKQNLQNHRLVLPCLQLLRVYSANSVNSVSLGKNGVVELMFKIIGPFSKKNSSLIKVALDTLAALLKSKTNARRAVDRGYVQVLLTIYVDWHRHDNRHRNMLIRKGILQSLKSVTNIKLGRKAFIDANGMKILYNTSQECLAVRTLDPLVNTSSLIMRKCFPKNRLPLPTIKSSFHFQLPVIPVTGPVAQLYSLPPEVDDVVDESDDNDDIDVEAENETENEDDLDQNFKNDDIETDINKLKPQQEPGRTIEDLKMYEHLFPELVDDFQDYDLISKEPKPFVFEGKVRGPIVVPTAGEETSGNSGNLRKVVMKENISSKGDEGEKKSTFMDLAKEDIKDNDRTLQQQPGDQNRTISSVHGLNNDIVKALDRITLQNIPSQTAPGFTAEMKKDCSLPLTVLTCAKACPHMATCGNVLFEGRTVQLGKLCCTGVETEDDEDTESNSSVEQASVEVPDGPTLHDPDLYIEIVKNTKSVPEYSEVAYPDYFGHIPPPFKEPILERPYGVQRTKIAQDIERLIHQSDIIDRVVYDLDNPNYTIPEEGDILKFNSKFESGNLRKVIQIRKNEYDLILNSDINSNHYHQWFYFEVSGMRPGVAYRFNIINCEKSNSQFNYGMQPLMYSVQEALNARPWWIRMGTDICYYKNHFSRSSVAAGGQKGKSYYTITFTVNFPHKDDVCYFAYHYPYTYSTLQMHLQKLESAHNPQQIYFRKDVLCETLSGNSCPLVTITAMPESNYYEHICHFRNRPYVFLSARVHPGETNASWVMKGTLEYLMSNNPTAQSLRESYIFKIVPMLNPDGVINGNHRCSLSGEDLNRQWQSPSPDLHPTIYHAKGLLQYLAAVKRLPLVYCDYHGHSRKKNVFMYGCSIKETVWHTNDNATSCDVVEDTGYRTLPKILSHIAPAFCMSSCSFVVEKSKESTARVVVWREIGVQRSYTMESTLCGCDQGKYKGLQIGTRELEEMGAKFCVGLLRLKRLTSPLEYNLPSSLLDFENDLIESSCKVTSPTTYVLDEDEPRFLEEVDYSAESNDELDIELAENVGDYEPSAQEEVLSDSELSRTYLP
inactive: lapatinib 0.008 | pictilisib -0.103 | crizotinib -0.121 | [1] 0.018 | duvelisib 0.009 | gandotinib -0.271 | tozasertib 0.028 | doramapimod 0.007 | bafetinib 0.001 | [2] 0.113 | nilotinib 0.077 | [3] -0.205 | dasatinib 0.038 | [4] 0.1 | [5] -0.032 | quisinostat -0.197 | tipifarnib 0.207 | [6] 0.038 | [7] 0.045 | [8] 0.115

ACYP1 (UniProt P07311)
UniProt P07311, sequence (P07311 whole entry, looked up): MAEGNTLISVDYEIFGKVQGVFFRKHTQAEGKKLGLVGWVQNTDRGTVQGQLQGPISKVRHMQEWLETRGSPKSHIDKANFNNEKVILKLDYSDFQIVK
active: [1] 0.236
inactive: lapatinib -0.001 | pictilisib -0.044 | crizotinib 0.024 | duvelisib 0.005 | gandotinib -0.051 | tozasertib 0.016 | doramapimod 0.009 | bafetinib 0.005 | [2] -0.091 | nilotinib -0.014 | [3] 0.019 | dasatinib 0.022 | [4] -0.028 | [5] 0.014 | quisinostat 0.024 | tipifarnib 0.019 | [6] -0.029 | [7] -0.013 | [8] 0.039

ABHD17A isoform 2 (UniProt Q96GS6)
UniProt Q96GS6, sequence (Q96GS6 whole entry, looked up): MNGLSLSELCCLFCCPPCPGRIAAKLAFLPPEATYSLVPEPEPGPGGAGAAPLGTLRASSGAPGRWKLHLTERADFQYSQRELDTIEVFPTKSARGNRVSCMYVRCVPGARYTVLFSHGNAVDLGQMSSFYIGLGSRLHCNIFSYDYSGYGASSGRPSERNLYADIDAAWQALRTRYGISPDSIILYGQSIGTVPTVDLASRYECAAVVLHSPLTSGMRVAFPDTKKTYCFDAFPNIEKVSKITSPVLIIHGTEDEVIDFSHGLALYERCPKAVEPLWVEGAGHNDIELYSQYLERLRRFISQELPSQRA
inactive: lapatinib -0.034 | pictilisib -0.044 | crizotinib 0.017 | [1] -0.074 | duvelisib 0.01 | gandotinib 0.139 | tozasertib 0.019 | doramapimod 0.044 | bafetinib 0.019 | [2] 0.065 | nilotinib 0.062 | [3] 0.038 | dasatinib -0.141 | [4] 0.096 | [5] 0.017 | quisinostat -0.09 | tipifarnib 0.097 | [6] -0.007 | [7] 0.008 | [8] 0.007

ARHGEF2 (UniProt Q92974)
UniProt Q92974, sequence (Q92974 whole entry, looked up): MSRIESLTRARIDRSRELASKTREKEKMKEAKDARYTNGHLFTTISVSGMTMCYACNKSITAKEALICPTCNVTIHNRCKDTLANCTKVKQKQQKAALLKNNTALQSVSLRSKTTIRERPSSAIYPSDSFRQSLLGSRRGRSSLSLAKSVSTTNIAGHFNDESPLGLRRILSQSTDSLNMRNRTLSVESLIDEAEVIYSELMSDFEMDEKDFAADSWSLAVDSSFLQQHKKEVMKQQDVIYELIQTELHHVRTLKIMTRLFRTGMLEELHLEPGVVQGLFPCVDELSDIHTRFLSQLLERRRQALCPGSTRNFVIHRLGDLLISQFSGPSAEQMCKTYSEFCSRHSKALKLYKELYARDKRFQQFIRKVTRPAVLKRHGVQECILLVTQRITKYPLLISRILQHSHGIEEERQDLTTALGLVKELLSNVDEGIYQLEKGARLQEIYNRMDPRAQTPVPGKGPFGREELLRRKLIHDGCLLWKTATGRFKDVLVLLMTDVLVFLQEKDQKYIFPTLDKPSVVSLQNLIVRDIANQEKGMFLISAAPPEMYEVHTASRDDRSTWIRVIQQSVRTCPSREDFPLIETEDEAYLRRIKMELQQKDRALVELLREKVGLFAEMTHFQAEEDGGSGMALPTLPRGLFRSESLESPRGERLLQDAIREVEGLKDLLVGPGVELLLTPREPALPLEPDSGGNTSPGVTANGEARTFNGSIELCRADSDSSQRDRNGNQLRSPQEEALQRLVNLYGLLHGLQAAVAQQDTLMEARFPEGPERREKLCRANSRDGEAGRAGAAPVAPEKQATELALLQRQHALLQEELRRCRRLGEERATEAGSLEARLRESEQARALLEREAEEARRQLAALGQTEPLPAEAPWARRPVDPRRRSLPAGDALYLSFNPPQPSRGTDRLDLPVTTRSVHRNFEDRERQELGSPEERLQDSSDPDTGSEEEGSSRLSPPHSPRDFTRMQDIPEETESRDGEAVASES
inactive: lapatinib 0.014 | pictilisib 0.005 | crizotinib -0.016 | [1] 0.006 | duvelisib -0.017 | gandotinib 0.025 | tozasertib 0.018 | doramapimod 0.089 | bafetinib -0.045 | [2] 0.04 | nilotinib 0.014 | [3] -0.01 | dasatinib -0.01 | [4] -0.025 | [5] 0.013 | quisinostat -0.048 | tipifarnib -0.04 | [6] 0.006 | [7] -0.008 | [8] 0.013

ARFGAP1 (UniProt Q8N6T3)
UniProt Q8N6T3, sequence (Q8N6T3 whole entry, looked up): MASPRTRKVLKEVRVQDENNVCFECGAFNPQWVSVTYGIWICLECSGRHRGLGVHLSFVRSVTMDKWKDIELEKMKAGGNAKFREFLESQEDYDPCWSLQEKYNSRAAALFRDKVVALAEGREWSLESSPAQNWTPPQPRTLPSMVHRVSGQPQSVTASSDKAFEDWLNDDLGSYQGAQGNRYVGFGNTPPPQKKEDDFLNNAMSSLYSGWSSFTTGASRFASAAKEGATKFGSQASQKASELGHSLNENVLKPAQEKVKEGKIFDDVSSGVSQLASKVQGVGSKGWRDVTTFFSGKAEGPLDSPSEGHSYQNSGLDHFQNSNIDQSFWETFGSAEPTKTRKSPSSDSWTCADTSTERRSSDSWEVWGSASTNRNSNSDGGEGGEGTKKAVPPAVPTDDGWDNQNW
inactive: lapatinib 0.002 | pictilisib 0.175 | crizotinib 0.031 | [1] -0.077 | duvelisib -0.054 | tozasertib -0.011 | doramapimod 0.202 | bafetinib -0.157 | [2] 0.202 | nilotinib 0.159 | [3] 0.1 | dasatinib -0.03 | [4] -0.016 | [5] -0.043 | quisinostat -0.004 | [6] 0.063 | [7] -0.032 | [8] -0.111
active: gandotinib 1.08 | tipifarnib -0.475
